For part of these data: Measured potencies and affinities stand elsewhere. Active and inactive are the calls of the source.
Assays:
[1] = Ebola virus entry assay, green channel fluorescence
[2] = Ebola virus entry assay, blue channel fluorescence
[3] = Ebola virus entry assay, reporter ratio channel; AC50: Channel type: primary unless noted; outcome: Channel type: primary unless noted
[4] = Ebola virus entry assay, blue channel (ratio component)
[5] = Ebola virus entry cell assay, ratio channel

Measured: outcome

O=c1[nH]cc(F)c(=O)[nH]1
inactive: all assays above

CC(C)NCC(O)c1ccc(O)c(O)c1 (stereo not given)
inactive: all assays above

Cc1cnc(C(=O)NCCc2ccc(S(=O)(=O)NC(=O)NC3CCCCC3)cc2)cn1
inactive: all assays above

CN(CCOc1ccc(CC2SC(=O)NC2=O)cc1)c1ccccn1 (stereo not given)
inactive: all assays above

CCCCCOC(=O)Nc1nc(=O)n([C@@H]2O[C@H](C)[C@@H](O)[C@H]2O)cc1F
inactive: all assays above

COC(=O)C(c1ccccc1Cl)N1CCc2sccc2C1 (stereo not given)
inactive: all assays above

CCCN(CCC)CCc1cccc2c1CC(=O)N2
inactive: all assays above

CN(C)/N=N/c1nc[nH]c1C(N)=O
inactive: all assays above

Cc1ccccc1N1C(=O)c2cc(S(N)(=O)=O)c(Cl)cc2NC1C (stereo not given)
inactive: all assays above

CCC[C@H](N[C@@H](C)C(=O)N1[C@H](C(=O)O)C[C@@H]2CCCC[C@@H]21)C(=O)OCC
inactive: all assays above

CC(=O)N(O)CCCCCNC(=O)CCC(=O)N(O)CCCCCNC(=O)CCC(=O)N(O)CCCCCN
inactive: all assays above

O=C(NCCN1CCOCC1)c1ccc(Cl)cc1
inactive: all assays above

O=C1C(=O)c2ccccc2C(O)=C1C1CCC(c2ccc(Cl)cc2)CC1 (stereo not given)
inactive: all assays above

CC[C@@]1(c2ccccc2)NC(=O)N(C)C1=O
inactive: all assays above

CC1(C)S[C@@H]2[C@H](NC(=O)Cc3ccccc3)C(=O)N2[C@H]1C(=O)O (tested in a mixture with another compound)
inactive: all assays above

CC(C)(O)c1ccccc1CC[C@@H](SCC1(CC(=O)O)CC1)c1cccc(/C=C/c2ccc3ccc(Cl)cc3n2)c1
inactive: all assays above

CC(=O)OCC(CCn1cnc2cnc(N)nc21)COC(C)=O
inactive: all assays above

O=C1N=C(O)CN1/N=C/c1ccc(-c2ccc([N+](=O)[O-])cc2)o1
inactive: all assays above

Cc1cn([C@H]2C=C[C@@H](CO)O2)c(=O)[nH]c1=O
inactive: all assays above

NS(=O)(=O)c1cc2c(cc1Cl)NC=NS2(=O)=O
inactive: all assays above

CCCN(CCC)S(=O)(=O)c1ccc(C(=O)O)cc1
inactive: all assays above

COc1nc(N)nc2c1ncn2[C@@H]1O[C@H](CO)[C@@H](O)[C@@H]1O
inactive: all assays above

COc1c(C)c2c(c(O)c1C/C=C(\C)CCC(=O)O)C(=O)OC2
inactive: all assays above

Cc1onc(-c2ccccc2Cl)c1C(=O)N[C@@H]1C(=O)N2[C@@H]1SC(C)(C)[C@@H]2C(=O)O
inactive: all assays above

O=c1n(CCCN2CCN(c3cccc(Cl)c3)CC2)nc2ccccn12
inactive: all assays above

CN1C(CCl)Nc2cc(Cl)c(S(N)(=O)=O)cc2S1(=O)=O (stereo not given)
inactive: all assays above

COc1cc2c(cc1OC)[C@@H]1CC(=O)[C@@H](CC(C)C)CN1CC2
inactive: all assays above

NC(=O)NO
inactive: all assays above

CN(C)c1nc(N(C)C)nc(N(C)C)n1
inactive: all assays above

C[C@H]1O[C@H](O[C@H]2[C@H](O)[C@@H](O)[C@@H](O[C@H]3[C@H](O)[C@@H](O)[C@H](O)O[C@@H]3CO)O[C@@H]2CO)[C@H](O)[C@@H](O)[C@@H]1N[C@H]1C=C(CO)[C@@H](O)[C@H](O)[C@H]1O
inactive: all assays above
